“And” between values parts separate entries of the source, which are not always exact repeats. Equal entries are not always repeated. About 83,000 compounds went through this panel and 20% of them were active in at least one assay; those are over-represented in the sample as a whole.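 Growth was measured after 48 h exposure to one concentration of compound in 96-well plates. Values under 10 count as active.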 Unmarked numbers belong to inactive results. The source made the active and inactive calls.
Columns and labels:
Test in all cases: NCI-60 one-dose screen, 48 h (100 = growth as untreated, 0 = no growth, -100 = all killed)
Settings in all cases: 10 µM
[1] = tested on: RPMI-8226 leukemia
[2] = tested on: OVCAR-8 ovarian
[3] = tested on: OVCAR-5 ovarian
[4] = tested on: OVCAR-4 ovarian
[5] = tested on: SK-OV-3 ovarian
[6] = tested on: IGROV1 ovarian
[7] = tested on: OVCAR-3 ovarian
[8] = tested on: HS 578T breast
[9] = tested on: NCI/ADR-RES ovarian
[10] = tested on: T-47D breast
[11] = tested on: BT-549 breast
[12] = tested on: MDA-MB-435 melanoma
[13] = tested on: SW-620 colon
[14] = tested on: MCF7 breast
[15] = tested on: HCT-116 colon
[16] = tested on: HCC-2998 colon
[17] = tested on: KM12 colon
[18] = tested on: MDA-MB-468 breast

SMILES	growth [1]	growth [2]	growth [3]	growth [4]	growth [5]	growth [6]	growth [7]	growth [8]	growth [9]	growth [10]	growth [11]	growth [12]	growth [13]	growth [14]	growth [15]	growth [16]	growth [17]	growth [18]
Cc1ccc(-c2ccc(SCC(=O)Nc3ccc(Cl)c(C(F)(F)F)c3)nn2)cc1	19.7%	1.56% (active)	39.1%	62.4%	46.6%	30.1%	2.46% (active)	15.7%	-23.5% (active)	26.2%	25.4%	-18.8% (active)	24.2%	15.9%	10.3%	12.9%	24.7%	-31% (active)
COc1cc2c3c(n(CCCNCCO)c(=O)c2cc1OC)-c1nc2c(cc1C3=O)OCO2	3.98% (active)	-69.3% (active)	-3.64% (active)	26.1%	-14.2% (active)	12.4%	-68.5% (active)	65.6%	84.1%	1.91% (active)	25.3%	45.2%	20.2%	-11.4% (active)	-49.8% (active)	11.6%	40.4%	-58.8% (active)
O=C(Cn1cc(CSc2nnc3oc4ccccc4n23)nn1)Nc1cccc(Cl)c1	48.5%	74.9%	87.8%	63.4%	54.3%	78.7%	78.5%	66.6%	53.4%	45.2%	83.1%	74.4%	103%	49%	71.8%	84.7%	70.6%	37.7%
CCN1CCN(Cc2ccc(NC(=O)c3cccc(-n4cc(-c5ccc(NC(C)=O)nc5)nn4)c3)cc2C(F)(F)F)CC1	80.6%	99%	158%	98%	96.6%	127%	131%	101%	100%	100%	144%	-39.8% (active)	109%	70.4%	86.3%	115%	22.9%	74%
O=C1NC(=NC23CC4CC(CC(C4)C2)C3)N/C1=C\c1ccc2ncsc2c1	-14.7% (active)	10.5%	-7.67% (active)	8.44% (active)	25.1%	4.69% (active)	-6.21% (active)	-0.802% (active)	-10.5% (active)	-0.474% (active)	-11.5% (active)	17.8%	5.03% (active)	-9.76% (active)	14.1%	16.2%	2.26% (active)	-48.2% (active)
Brc1ccc(/C=C/c2n(Cc3ccc4ccccc4c3)c3ccccc3[n+]2Cc2ccc3ccccc3c2)cc1	-56.8% (active)	-64% (active)	-91.1% (active)	-85.9% (active)	-3.34% (active)	-68.4% (active)	-89.5% (active)	-43.6% (active)	78.7%	-58.1% (active)	-56.6% (active)	-94% (active)	-73.9% (active)	-65.7% (active)	-86.5% (active)	-98% (active)	-40.7% (active)	-88.7% (active)
Cc1nc(Nc2nc(C)c3ccc(OCCN4CCOCC4)cc3n2)[nH]c(=O)c1C	7.09% (active)	0.429% (active)	-39.9% (active)	-22.1% (active)	-6.44% (active)	-14% (active)	3.38% (active)	11.9%	-19.5% (active)	-10.5% (active)	-74.2% (active)	-50.8% (active)	8.56% (active)	0.281% (active)	6.7% (active)	-72.8% (active)	6.49% (active)	-72.8% (active)
CC1=C2C(=C[C@@](C)(COCOCCCl)[C@@H]2O)C(=O)[C@](C)(O)C12CC2	10.1%	-38.4% (active)	-56.6% (active)	-48.6% (active)	-33.7% (active)	-38.5% (active)	-27.4% (active)	-15.8% (active)	-61.7% (active)	-15.8% (active)	-81.2% (active)	-81.1% (active)	0.591% (active)	-46.2% (active)	12.6%	-91.7% (active)	0.906% (active)	-89.9% (active)
O=c1oc2ccc(-c3ccc(F)cc3F)cc2c(=O)n1-c1ccc(Cl)c(C(F)(F)F)c1	-32.1% (active)	6.71% (active)	-2.12% (active)	16.1%	-4.08% (active)	17.8%	11.7%	-0.864% (active)	-12.2% (active)	-12.5% (active)	-37.4% (active)	-5.35% (active)		-16.2% (active)	9.46% (active)	2.17% (active)	-14% (active)	3.54% (active) and -40.4% (active)
N[C@@H](CSSC[C@H](N)C(=O)Nc1ccc(OCC2CCCC2)cc1)C(=O)Nc1ccc(OCC2CCCC2)cc1	-57.3% (active)	-59.8% (active)	-100% (active)	-96.9% (active)	-97.9% (active)	-92.1% (active)	-86.5% (active)	-61.7% (active)	-77.2% (active)	-68.9% (active)	-63.5% (active)	-100% (active)		-73% (active)	-35.9% (active)	-96.5% (active)	-80.6% (active)	-93.4% (active)
COc1ccc(C(C)=C(c2ccc(OCCCN(C)C)cc2)c2ccc(OCCCN(C)C)cc2)cc1	-66% (active)	-92.6% (active)	-100% (active)	-94.6% (active)	-99.5% (active)	-91.1% (active)	-81.3% (active)	-68.2% (active)	-96.6% (active)	-76.2% (active)	-78.4% (active)	-99.9% (active)		-69.5% (active)	-72.1% (active)	-91.6% (active)	-85.5% (active)	-88% (active)
COc1ccc(-c2nc(S(=O)(=O)c3ccc(C)cc3)c(S(C)(=O)=O)o2)cc1	-40.3% (active)	-77.5% (active)	-88% (active)	-90.2% (active)	83.6%	-24% (active)	-92.4% (active)	8.31% (active)	-62.4% (active)	-75.7% (active)	-12.5% (active)	-97.1% (active)		-53.1% (active)	-0.211% (active)	-87.6% (active)	-19% (active)	-92.9% (active)
Cc1cccc2cc(-c3cc(-c4ccccc4)nc(=O)[nH]3)c(Cl)nc12	17.8%	72.8%	93%	103%	118%	101%	91.4%	89.8%	73.5%	76.7%	84.4%	99.8%	87.7%		63.4%	102%	73.5%	83.6%
COc1cccc(-c2ccc(/C=N/NC(=O)c3[nH]c4ccc(Br)cc4c3-c3ccccc3)o2)c1	1.18% (active)	-16% (active)	12.3%	37.3%	34.2%	32.6%	8.31% (active)	-1.37% (active)	-35% (active)	54.7%	25.8%	-30.7% (active)	24.6%		-7.28% (active)	11.8%	10.8%	-2.92% (active)
N#Cc1c(-c2ccc(F)cc2)nc(SCc2ccc([N+](=O)[O-])cc2)nc1N1CCOCC1	80.3%	53.1%	92.1%	57.2%	44.5%	80.5%	69.7%	15.6%	41.6%	55.5%	58.5%	84%	80.5%	58.5%	64.4%	90.7%	84.9%	50.6%
CC(=O)NCC1=C(C)C=C2C(=O)[C@](C)(O)C3(CC3)C(C)=C21	82.7%	-63.6% (active)	-28.8% (active)	-53% (active)	-58.5% (active)	-39.3% (active)	-19.9% (active)	-37.4% (active)	-46.1% (active)	-11.8% (active)	-46.5% (active)	-80% (active)	70.1%	3.29% (active)	-45.1% (active)	-79.4% (active)	-5.71% (active)	-79.7% (active)
CNCc1cccc2c1OCCCCCC[C@@](C)(O)CC1(CC1)S(=O)(=O)c1ccc(cc1)-c1cnc(N)c(n1)C(=O)N2	-31.3% (active)	-65.5% (active)	-89.7% (active)	-76.9% (active)	-87.9% (active)	-91.2% (active)	-91.1% (active)	-40.5% (active)	-92.1% (active)	33.7%	-75.2% (active)	-95.2% (active)		-90% (active)	0.182% (active)	-100% (active)	-68.7% (active)	-98% (active)

— PubChem BioAssay (NCI)
